Assay outcomes from PubChem.
Only a selection was taken, and hits are over-represented in it overall.
14-3-3 PPI: modulators of human 14-3-3 gamma - Raf peptide interaction. P61981. FP, 14-3-3gamma / TMR-pS259-Raf peptide binding. inhibition, % at 40 µM. 160,000 tested, 0.19% active; in the data active means inhibition above about 30%
Target sequence (P61981 whole entry, looked up): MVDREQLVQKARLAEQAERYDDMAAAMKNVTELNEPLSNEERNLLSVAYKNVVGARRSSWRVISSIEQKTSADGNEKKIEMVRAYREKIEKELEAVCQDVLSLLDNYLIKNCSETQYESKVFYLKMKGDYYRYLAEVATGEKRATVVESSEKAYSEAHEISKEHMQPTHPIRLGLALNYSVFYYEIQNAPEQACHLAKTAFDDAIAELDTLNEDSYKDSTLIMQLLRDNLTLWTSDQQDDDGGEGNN
Each line names hits and unclear results; the compound was inactive in the other large screens; ! = not confirmed by another sample.

Cc1cccc(C)c1N1C(=O)c2ccc([N+](=O)[O-])c3c([N+](=O)[O-])ccc(c23)C1=O	none
COC(=O)C1=C(C)N(C)C(C)=C(C(=O)OC)C1c1ccc(C(=O)OC)cc1	14-3-3 PPI 113
O=C(NCc1ccc(F)cc1)c1cccc(N2CCCC2=O)c1	none
COC(=O)c1c(C)oc2c1cc(NS(=O)(=O)c1ccc(C)c([N+](=O)[O-])c1)c1ccccc12	none
CC(=O)c1c2c3c(cccc3n(C)c1=O)C(=O)c1ccccc1-2	14-3-3 PPI 32
O=C1C(Cl)=C(NC2CCCCC2)C(=O)N1c1cccc(C(F)(F)F)c1	none
CC1(C)CC(=O)C2=C(C1)Nc1nc(SCc3ccccc3)[nH]c(=O)c1C2c1ccccn1 (stereo not given)	none
COc1ccc(C(=O)COC(=O)c2ccc(N3C(=O)C4CC=CC(C)C4C3=O)cc2)cc1 (stereo not given)	none
CCN(C(=O)CN1C(=S)NC(C)(C)CC1C)c1ccc(C)c(C)c1 (stereo not given)	none
CN1CCN(C(=O)CSc2nc(-c3cccs3)cc(C(F)(F)F)n2)CC1	none
CCOC(=O)C1=C(C(C)=O)C(c2cccnc2)C(C#N)=C(N)O1 (stereo not given)	14-3-3 PPI 32
Cc1cccc(C)c1NC(=O)c1ncn[nH]1	none
Cc1cccn2cc(-c3cccc(NC(=O)c4cc5ccccc5oc4=O)c3)nc12	none
Cc1ccc(C)c(NC(=O)C2(C)CC3c4ccccc4C2c2ccccc23)c1 (stereo not given)	none
Cc1ccccc1C(=O)Nc1c(C(=O)NCc2ccco2)cnn1-c1ccccc1	none
CCCCCCCNc1c2c3c(cccc3n(C)c1=O)C(=O)c1ccccc1-2	none
Cc1ccc(C(=O)Cc2cc3ccccc3oc2=O)cc1	none
CCc1ccc2nc(NC(N)=NS(=O)(=O)c3ccc(C)cc3)nc(C)c2c1	none
CC1CC(=O)N(c2ccc(N(C)Cc3ccccc3)c([N+](=O)[O-])c2)C1=O (stereo not given)	none
Cc1ccc(-c2nc3cc(N=Cc4cccc([N+](=O)[O-])c4O)ccc3o2)cc1C	none
N#CC(C#N)C(C#N)(C#N)C1CCCCC1=O (stereo not given)	14-3-3 PPI 142
COc1cc2ccccc2cc1C(=O)Nc1ccccc1Oc1ccccc1	none
O=C(Nc1cccnc1)c1cccnc1	none
CCc1ccc(NC(=O)c2oc(=O)c3ccccc3c2-c2ccc(C)cc2)cc1	none
COc1ccc2c(c1)c(=O)oc1cc(OCc3cc(C(=O)O)oc3C)ccc12	none
CCCC(=O)c1cn(CC(=O)OC)c2ccccc12	none
Cn1c(=O)c(Nc2ccc(Br)cc2)c2c3c(cccc31)C(=O)c1ccccc1-2	14-3-3 PPI 151
c1ccc(SCCN2CCOCC2)cc1	none
c1ccc(COCCOCCN2CCOCCOCCOCCOCCOCC2)cc1	14-3-3 PPI 119
Cc1cccc(NC(=O)CCN2C(=S)NC(C)(C)CC2C)c1C (stereo not given)	none
O=C(CN1C(=O)c2ccc([N+](=O)[O-])cc2C1=O)Nc1ccc(O)cc1C(=O)O	14-3-3 PPI 37
C=CCSc1nnc2c(n1)OC(c1cccc(C)n1)Nc1ccccc1-2 (stereo not given)	none
CC(=O)Nc1ccc(N=Cc2c(OC(=O)c3cccc4ccccc34)ccc3ccccc23)cc1	none
CCOc1ccc(NC(=O)c2cc(-c3cccs3)nc3ccccc23)cc1	none
Cc1c(C)c2cc(Cl)c(O)c(CN3CCN(C)CC3)c2oc1=O	none
CCn1c(CSc2nccn2C)nc2cc(C(=O)O)ccc21	14-3-3 PPI 57
O=C(CN1C(=O)c2ccc([N+](=O)[O-])cc2C1=O)Nc1ccccc1[N+](=O)[O-]	none
Cc1ccccc1-c1nc2cc(N=Cc3cc(Cl)cc([N+](=O)[O-])c3O)ccc2o1	none
COc1ccc(NC(=O)c2c(C)c(-c3ccc(C)cc3)nc3ccccc23)cc1	none
Cc1ccc(C(=O)Oc2c(Sc3ccccc3[N+](=O)[O-])c(C)nn2C(C)(C)C)cc1	none
Cc1cc(N)c2ccccc2n1	none
Cc1ccc(CN2CCC(=O)NC2=O)cc1	none
C1COCCOCCN(CCOCCOCCN2CCOCCOCCOCCOCC2)CCOCCO1	none
COc1ccccc1N=Cc1c(O)c(C(=O)Nc2ccccc2OC)cc2ccccc12	14-3-3 PPI 78
COc1ccc2cc3cc(C(=O)NC(C)CCc4ccccc4)sc3nc2c1 (stereo not given)	none
CCN1C2=C(C(=O)CC(C)(C)C2)C(c2ccc(O)c(Cl)c2)C2=C1CC(C)(C)CC2=O	none
O=C1CN(c2ccc(Cl)cc2)C(=O)N1	none
CC(C)(C)n1cnc2cc(NCc3ccccn3)ccc21	14-3-3 PPI 32
CC(=O)Nc1ccc(N=Cc2c(O)c(C(=O)Nc3ccccc3)cc3ccccc23)cc1	14-3-3 PPI 174
CC(Sc1oc(-c2cccs2)nc1S(=O)(=O)c1ccc(F)cc1)c1ccccc1 (stereo not given)	none
CCCSc1nnc2c(n1)OC(c1cccc(OCC)c1OC)Nc1ccccc1-2 (stereo not given)	none
CNC(=O)c1ccc(CNS(=O)(=O)c2ccc(C)cc2)cc1	none
Cc1ccc(Nc2c(-c3coc(Br)c3)nc3ccc(Cl)cn23)cc1	none
O=C(O)c1ccc(NCc2ccc(Cl)cc2)cc1	none
O=C(O)c1ccc2c(c1)N(Cc1ccc(Cl)cc1)C(=O)c1ccccc1S2	none
COc1ccccc1NC(=O)c1coc(=O)c2ccccc12	none
O=C(Nc1ccccc1)c1cc2ccccc2c(C=Nc2ccc(Cl)cc2)c1O	none
COc1ccccc1N1CCN(C(=O)CN(Cc2ccc(Br)cc2)S(=O)(=O)c2ccccc2)CC1	none
CCC1CCC2(CC1)NC(=S)N(c1ccc(Cl)cc1)N2 (stereo not given)	none
CCN(C(=O)CCN1C(=S)NC(C)(C)CC1C)c1ccc(C)c(C)c1 (stereo not given)	14-3-3 PPI 51
Cn1c(=O)c(N)c2c3c(cccc31)C(=O)c1ccccc1-2	14-3-3 PPI 109
CC(=O)c1c2c3c(c(Br)ccc3n(C)c1=O)C(=O)c1ccccc1-2	none
COC(=O)C1=C(C)N(C)C(C)=C(C(=O)OC)C1c1ccc(C(F)(F)F)cc1	none
O=C1C(Nc2ccc(F)cc2)=C(N2CCCCC2)C(=O)c2ccccc21	none
CCS(=O)(=O)Nc1ccc(C2=NN(S(=O)(=O)CC)C(c3ccccc3F)C2)cc1 (stereo not given)	none
COC(=O)C1=C(C)NC2=C(C(=O)CC(c3ccccc3Cl)C2)C1c1coc2ccccc2c1=O (stereo not given)	none
CC(=O)N1CCc2cc(S(=O)(=O)NCCCN3CCN(C)CC3)ccc21	none
CC1(C)CC(=O)c2c(oc3ccc(NS(=O)(=O)c4cccs4)cc23)C1	none
CCC(C)OC(=O)C1=C(C)NC2=C(C(=O)CC(c3ccccc3)C2)C1c1cccc2ccccc12 (stereo not given)	none
CCC(C)OC(=O)C1=C(C)NC2=C(C(=O)CC(c3ccccc3)C2)C1c1cc(OC)c(OC)cc1Br (stereo not given)	14-3-3 PPI 39
COC(=O)c1c[nH]n2c(NC3CCCCCC3)c(-c3ccc(F)cc3)nc12	none
CCOc1ccccc1C(=O)Nc1cc(OC)ccc1OC	none
Cc1cc2c(N)cccc2nn1	14-3-3 PPI 44
Cc1oc(NC(=O)C(F)(F)F)c(C#N)c1C	14-3-3 PPI 33
CCN(CC)Cc1c(O)c(Cl)cc2c(C)cc(=O)oc12	14-3-3 PPI 63
CCOc1ccc(N(CC)C(=O)c2cc3cc4ccc(OC)cc4nc3o2)cc1	none
CCOC(=O)C1=C(N)Oc2cc(O)ccc2C1c1cccnc1 (stereo not given)	none
Cn1c(SCC(=O)Nc2ccc(Br)cc2)nnc1-c1cccnc1	none
